Results taken from the supplement of paper PMC10127200.

What was measured:
Assay in all cases: Euclidean distance of Cell Painting phenotypic profile (signed KS, 77 features) to DMSO centroid (dimensionless distance); 5 or 10 uM (library dependent); higher = stronger phenotypic change vs DMSO (phenoactivity)
Conditions in all cases: 48 h
786-O = test system: 786-O
Outline: (§1)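 Phenoactivity is computed as Euclidean distance to the median vehicle profile. The profiles, drawn from 77 Harmony features scored as signed Kolmogorov-Smirnov statistics versus same-plate vehicle wells, were corrected for plate position, correlation-weighted and replicate-averaged at the top dose. Stained cells were imaged confocally at 20X (9 fields/well) after 48 h with library compounds at 10 or 5 uM, 0.1% DMSO final, in five cancer lines and a healthy fibroblast line.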

A549 = test system: A549
Outline: as §1

DU145 = test system: DU145
Outline: as §1

FB = test system: FB
Outline: as §1

HEPG2 = test system: HEPG2
Outline: as §1

OVCAR4 = test system: OVCAR4
Outline: as §1

Cn1cnc(N)c2ncnc1-2 [3-Methyladenine]
Euclidean distance (786-O): 1.21
Euclidean distance (A549): 1.11
Euclidean distance (DU145): 1.58
Euclidean distance (FB): 1.28
Euclidean distance (HEPG2): 1.37
Euclidean distance (OVCAR4): 0.677

CC(=O)N1CCN(c2ccc(OCC3COC(Cn4ccnc4)(c4ccc(Cl)cc4Cl)O3)cc2)CC1 (stereo not drawn) [Ketoconazole]
Euclidean distance (786-O): 1.55
Euclidean distance (A549): 0.896
Euclidean distance (DU145): 2.29
Euclidean distance (FB): 0.789
Euclidean distance (HEPG2): 0.391
Euclidean distance (OVCAR4): 0.644

CNC[C@@H](O)c1ccc(O)c(O)c1 [L-Adrenaline]
Euclidean distance (786-O): 1.4
Euclidean distance (A549): 0.654
Euclidean distance (DU145): 0.94
Euclidean distance (FB): 1.3
Euclidean distance (HEPG2): 0.928
Euclidean distance (OVCAR4): 0.954

Nc1ncnc2c1c(-c1cccc(OCc3ccccc3)c1)cn2C1CC(CN2CCCC2)C1 (stereo not drawn)
Euclidean distance (786-O): 2.84
Euclidean distance (A549): 3.18
Euclidean distance (DU145): 2.28
Euclidean distance (FB): 3.95
Euclidean distance (HEPG2): 3.36
Euclidean distance (OVCAR4): 1.87

CNC(=O)c1cnn(-c2nc(N)c3ncn([C@@H]4O[C@H](CO)[C@@H](O)[C@H]4O)c3n2)c1 [Regadenoson]
Euclidean distance (786-O): 0.517
Euclidean distance (A549): 0.628
Euclidean distance (DU145): 0.867
Euclidean distance (FB): 1.43
Euclidean distance (HEPG2): 1.32
Euclidean distance (OVCAR4): 0.995

CCC[C@@H]1C[C@@H](C(=O)N[C@@H]([C@H]2O[C@H](SC)[C@H](O)[C@@H](O)[C@H]2O)[C@H](C)Cl)N(C)C1 [Clindamycin]
Euclidean distance (786-O): 0.793
Euclidean distance (A549): 0.77
Euclidean distance (DU145): 0.629
Euclidean distance (FB): 1.14
Euclidean distance (HEPG2): 0.601
Euclidean distance (OVCAR4): 0.602

COc1cc(NS(=O)(=O)c2ccc(N)cc2)nc(OC)n1 [SulfadiMethoxine sodium]
Euclidean distance (786-O): 1.05
Euclidean distance (A549): 0.781
Euclidean distance (DU145): 0.776
Euclidean distance (FB): 1.03
Euclidean distance (HEPG2): 0.428
Euclidean distance (OVCAR4): 0.631

Cc1cc(=O)oc2cc(O)ccc12 [4-Methylumbelliferone (4-MU)]
Euclidean distance (786-O): 0.739
Euclidean distance (A549): 0.856
Euclidean distance (DU145): 0.979
Euclidean distance (FB): 0.746
Euclidean distance (HEPG2): 0.603
Euclidean distance (OVCAR4): 0.95

COc1ccccc1OCC(O)CO (stereo not drawn) [Guaifenesin]
Euclidean distance (786-O): 1.05
Euclidean distance (A549): 0.957
Euclidean distance (DU145): 1.4
Euclidean distance (FB): 1.24
Euclidean distance (HEPG2): 1.99
Euclidean distance (OVCAR4): 1.31

CC(=O)NCCCS(=O)(=O)O [Acamprosate Calcium]
Euclidean distance (786-O): 0.651
Euclidean distance (A549): 0.371
Euclidean distance (DU145): 0.781
Euclidean distance (FB): 0.789
Euclidean distance (HEPG2): 0.967
Euclidean distance (OVCAR4): 0.839

Cc1c(CN2CCN(C(=O)[C@H](C)O)CC2)sc2c(N3CCOCC3)nc(-c3cnc(N)nc3)nc12
Euclidean distance (786-O): 4.15
Euclidean distance (A549): 2.91
Euclidean distance (DU145): 1.8
Euclidean distance (FB): 4.11
Euclidean distance (HEPG2): 3.04
Euclidean distance (OVCAR4): 3.09

CN1C(CCl)Nc2cc(Cl)c(S(N)(=O)=O)cc2S1(=O)=O (stereo not drawn) [Methyclothiazide]
Euclidean distance (786-O): 1.01
Euclidean distance (A549): 0.722
Euclidean distance (DU145): 0.72
Euclidean distance (FB): 0.776
Euclidean distance (HEPG2): 0.485
Euclidean distance (OVCAR4): 1.52

CCNC(=O)c1noc(-c2cc(C(C)C)c(O)cc2O)c1-c1ccc(CN2CCOCC2)cc1
Euclidean distance (786-O): 2.96
Euclidean distance (A549): 2.83
Euclidean distance (DU145): 3.5
Euclidean distance (FB): 2.77
Euclidean distance (HEPG2): 3.91
Euclidean distance (OVCAR4): 2.67
